Outcome and AC50 data for 7 compounds are collected here from PubChem BioAssay (EPA / NIEHS).

Experiment [1] is described as follows: ATG_GRE_CIS: Attagene CIS-FACTORIAL HepG2 Assay for human Glucocorticoid Response Elements (GRE) (AID 2282947). As to conditions: HepG2 GRE cis-reporter, Attagene multiplex mRNA; actives raise or lower the signal. The procedure, abridged:
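Endogenous transcription factor activity is read through cis-element reporter constructs transiently transfected into HepG2 cells. After 24 h treatment, labelled RT-PCR products are resolved by capillary electrophoresis; DMSO sets baseline for bidirectional curve fitting.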

The nature of experiment [2]: ATG_M_32_CIS: Attagene CIS-FACTORIAL HepG2 Assay for M32 Transcription Factor (Internal Marker) (AID 2282949).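 Note: background control marker of the multiplexed CIS panel rather than a real target.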 As to conditions: HepG2 Attagene cis-factorial M32 reporter, mRNA; actives raise or lower the signal. In a few lines: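 Internal background marker read-out: RT-PCR/capillary electrophoresis fluorescence of reporter transcripts from transiently transfected HepG2 cells after 24 h chemical exposure. Activity fitted bidirectionally relative to DMSO negative control.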

A short description of experiment [3]: ATG_M_06_CIS: Attagene CIS-FACTORIAL HepG2 Assay for M06 Transcription Factor (Internal Marker) (AID 2282950). As to conditions: HepG2 Attagene CIS-FACTORIAL M06 internal marker reporter; actives raise or lower the signal. In a few lines:
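Internal background marker within multiplexed cis-reporter HepG2 system. Cells transiently transfected, dosed 24 h; reporter mRNA measured by RT-PCR, HpaI digestion and capillary electrophoresis. Bidirectional fit relative to DMSO.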

Experiment [4] deals with Hepatocyte nuclear factor 6 (Homo sapiens) (UniProt Q9UBC0). Description: ATG_HNF6_CIS: Attagene CIS-FACTORIAL HepG2 Assay for human Hepatocyte Nuclear Factor 6 (HNF6) (AID 2282952). The note with it: HepG2 Attagene cis-factorial HNF6 reporter transcription; actives raise or lower the signal. In a few lines: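 Multiplexed mRNA reporter assay in transfected HepG2; 24 h dosing; RT-PCR plus capillary electrophoresis fluorescence; DMSO-referenced bidirectional curve fitting.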
Sequence of Hepatocyte nuclear factor 6 (Homo sapiens) (Q9UBC0 whole entry, looked up): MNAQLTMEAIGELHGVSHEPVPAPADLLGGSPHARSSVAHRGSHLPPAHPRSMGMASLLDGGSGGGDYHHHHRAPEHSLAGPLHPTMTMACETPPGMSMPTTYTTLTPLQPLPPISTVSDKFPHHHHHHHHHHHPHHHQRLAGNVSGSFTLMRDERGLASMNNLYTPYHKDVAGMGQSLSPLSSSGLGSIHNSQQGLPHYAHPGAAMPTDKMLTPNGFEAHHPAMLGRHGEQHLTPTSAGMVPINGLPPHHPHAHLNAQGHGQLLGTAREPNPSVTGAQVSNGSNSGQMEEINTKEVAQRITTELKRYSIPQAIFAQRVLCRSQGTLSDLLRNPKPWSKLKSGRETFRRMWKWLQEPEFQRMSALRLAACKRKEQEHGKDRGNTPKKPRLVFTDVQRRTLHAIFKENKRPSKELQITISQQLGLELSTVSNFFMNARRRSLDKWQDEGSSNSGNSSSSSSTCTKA

In experiment [5] the target is Heat shock factor protein 1 (Homo sapiens) (UniProt Q00613). Description: ATG_HSE_CIS: Attagene CIS-FACTORIAL HepG2 Assay for human Heat Shock Transcription Factor 1 (HSE) (AID 2282953). The note with it: HepG2 HSE cis-reporter, Attagene RNA transcription; actives raise or lower the signal. The procedure, abridged: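 HepG2 cells transfected with cis-promoter reporter units sensing endogenous transcription factor activity; reporter mRNA quantified 24 h post-dose by RT-PCR and capillary electrophoresis of 6-FAM-labelled products. Bidirectional fitting against DMSO.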
Sequence of Heat shock factor protein 1 (Homo sapiens) (Q00613 whole entry, looked up): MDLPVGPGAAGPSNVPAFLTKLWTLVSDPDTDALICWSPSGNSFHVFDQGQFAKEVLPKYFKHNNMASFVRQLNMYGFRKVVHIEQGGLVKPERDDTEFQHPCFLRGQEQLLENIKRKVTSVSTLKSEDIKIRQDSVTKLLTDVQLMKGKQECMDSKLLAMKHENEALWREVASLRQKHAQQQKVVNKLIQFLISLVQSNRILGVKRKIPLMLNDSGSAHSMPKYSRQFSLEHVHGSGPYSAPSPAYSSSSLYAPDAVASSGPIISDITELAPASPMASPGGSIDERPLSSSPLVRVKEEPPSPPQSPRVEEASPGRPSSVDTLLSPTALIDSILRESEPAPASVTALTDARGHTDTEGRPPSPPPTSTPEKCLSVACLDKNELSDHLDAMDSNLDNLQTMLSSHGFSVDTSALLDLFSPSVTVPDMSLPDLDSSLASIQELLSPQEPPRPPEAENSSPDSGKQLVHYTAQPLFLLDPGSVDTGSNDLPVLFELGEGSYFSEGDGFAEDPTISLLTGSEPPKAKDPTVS

A short description of experiment [6]: ATG_MRE_CIS: Attagene CIS-FACTORIAL HepG2 Assay for human Metal Responsive Element (MRE) (AID 2282954). As to conditions: HepG2 MRE cis-reporter transcription, Attagene multiplex; actives raise or lower the signal. In a few lines: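 Fluorescent reporter fragments separated by capillary electrophoresis give mRNA induction for the MRE unit after 24 h treatment of transfected HepG2 cells. Endogenous transcription-factor activity is read; DMSO serves as negative control and baseline.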

For experiment [7], the target named is Paired box protein Pax-6 (Homo sapiens) (UniProt P26367). As to the kind of experiment: ATG_Pax6_CIS: Attagene CIS-FACTORIAL HepG2 Assay for human Paired Box 6 (PAX6) (AID 2282956). The note with it: HepG2 CIS-FACTORIAL PAX6 reporter transcription, RNA readout; actives raise or lower the signal. In a few lines:
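Multiplexed cis-reporter HepG2 system; 24 h treatment; reporter mRNA read by RT-PCR/CE fluorescence; bidirectional fit vs DMSO.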

The nature of experiment [8]: ATG_PXRE_CIS: Attagene CIS-FACTORIAL HepG2 Assay for human Pregnane X Receptor Element (PXRE) (AID 2282957). The note with it: HepG2 Attagene CIS-FACTORIAL PXRE reporter, mRNA; actives raise or lower the signal. In a few lines:
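Cells: HepG2, transiently transfected reporter units under cis promoter control. Exposure: 24 h. Detection: reporter mRNA via RT-PCR/CE fluorescence; bidirectional fitting, DMSO-referenced.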

The nature of experiment [9]: ATG_PPRE_CIS: Attagene CIS-FACTORIAL HepG2 Assay for human Peroxisome Proliferator-activated Response Element (PPRE) (AID 2282958). As to conditions: HepG2 PPRE cis-element reporter, Attagene transcription factor profiling; actives raise or lower the signal. In a few lines:
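Read-out: fluorescent reporter mRNA fragments resolved by capillary electrophoresis after RT-PCR. HepG2 cells carried transiently transfected PPRE-driven cis reporter constructs and were dosed for 24 h; gain or loss of signal fitted relative to DMSO.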

The nature of experiment [10]: ATG_RORE_CIS: Attagene CIS-FACTORIAL HepG2 Assay for human RAR-related Orphan Receptor Element (RORE) (AID 2282959). The note with it: HepG2 Attagene cis-factorial RORE reporter, mRNA; actives raise or lower the signal. In a few lines:
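Readout: fluorescent reporter mRNA by RT-PCR plus capillary electrophoresis, 24 h after dosing transfected HepG2 cells. Endogenous transcription factor activity on a cis promoter element is measured. Gain or loss of signal fitted against DMSO.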

Experiment [11] can be described thus: ATG_Sox_CIS: Attagene CIS-FACTORIAL HepG2 Assay for human SRY-box transcription factor (SOX) (AID 2282960). The note with it: HepG2 Attagene cis-factorial SOX reporter, mRNA; actives raise or lower the signal. In a few lines: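 Read-out: fluorescent RT-PCR products of SOX1-linked reporter transcripts resolved by capillary electrophoresis, fitted bidirectionally against DMSO. Transiently transfected HepG2 cells, 24 h after chemical exposure, endogenous transcription factor activity.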

Experiment [12] concerns the target Transcription factor Sp1 (Homo sapiens) (UniProt P08047). As to the kind of experiment: ATG_Sp1_CIS: Attagene CIS-FACTORIAL HepG2 Assay for human Specificity Protein 1 (Sp1) (AID 2282961). As to conditions: HepG2 Sp1 cis-reporter transcription, actives raise or lower the signal. The procedure, abridged: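 Read-out: fluorescence of 6-FAM-labeled, HpaI-digested RT-PCR products separated by capillary electrophoresis. HepG2 cells carried transfected cis-element reporter units and were exposed to chemicals for 24 h; gain or loss of signal fitted relative to DMSO.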

Experiment [13] can be described thus: ATG_SREBP_CIS: Attagene CIS-FACTORIAL HepG2 Assay for human Sterol Regulatory Element Binding (SREBP) (AID 2282962). As to conditions: HepG2 Attagene cis-factorial SREBP reporter, mRNA; actives raise or lower the signal. In a few lines: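 mRNA induction of transfected cis-promoter reporters in HepG2 cells, 24 h post-dose. Detection: RT-PCR with 6-FAM-labelled products, HpaI digest, capillary electrophoresis. DMSO served as negative control and baseline.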

Experiment [14] addresses Signal transducer and activator of transcription 3 (Homo sapiens) (UniProt P40763). Description: ATG_STAT3_CIS: Attagene CIS-FACTORIAL HepG2 Assay for human Signal Transducer and Activator of Transcription 3 (STAT3) (AID 2282963). As to conditions: HepG2, Attagene cis-factorial STAT3 reporter transcription; actives raise or lower the signal. The procedure, abridged:
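Values derive from bidirectional fits relative to DMSO of reporter mRNA levels, measured by RT-PCR with capillary electrophoresis, in HepG2 cells carrying transiently transfected cis-regulated reporter units and exposed 24 h.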

Experiment [15] can be described thus: ATG_TA_CIS: Attagene CIS-FACTORIAL HepG2 Assay for human TA Basal Promoter (AID 2282964). As to conditions: HepG2 Attagene CIS-factorial TA basal promoter reporter; actives raise or lower the signal. The procedure, abridged: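 HepG2 cells transiently transfected with multiple reporter units under cis promoter elements, reporting endogenous transcription factor activity; this endpoint tracks the TA basal promoter as background control. Reporter mRNA after 24 h dosing measured by RT-PCR/capillary electrophoresis; bidirectional fits versus DMSO.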

A short description of experiment [16]: ATG_TCF_b_cat_CIS: Attagene CIS-FACTORIAL HepG2 Assay for human T-Cell-Factor with beta-catenin (TCF/b-cat) (AID 2282965). The note with it: HepG2 TCF/beta-catenin cis-reporter transcription, actives raise or lower the signal. The procedure, abridged:
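HepG2, transient MRTU transfection, cis-element-driven reporters (endogenous TFs). 24 h compound exposure. Readout: reporter mRNA by RT-PCR + 6-FAM primer extension, HpaI digest, capillary electrophoresis. Gain/loss fit vs DMSO baseline.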

Experiment [17] in a line: ATG_ISRE_CIS: Attagene CIS-FACTORIAL HepG2 Assay for human Interferon Regulatory Factor 1 (IRF1) binding to an Interferon-Stimulated Response Element (ISRE) (AID 2282948). The note with it: HepG2 ISRE cis-reporter (Attagene), mRNA transcription readout; actives raise or lower the signal. The procedure, abridged: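 Cell-based cis-reporter assay; HepG2; 24 h exposure; reporter mRNA by RT-PCR plus capillary electrophoresis fluorescence; activity in either direction scored relative to DMSO.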

Experiment [18] addresses Hypoxia-inducible factor 1-alpha (Homo sapiens) (UniProt Q16665). As to the kind of experiment: ATG_HIF1a_CIS: Attagene CIS-FACTORIAL HepG2 Assay for human Hypoxia Inducible Factor 1 (HIF1A) (AID 2282951). As to conditions: HepG2 Attagene cis-factorial HIF1a reporter transcription; actives raise or lower the signal. In a few lines: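 RT-PCR/capillary electrophoresis fluorescence readout of reporter transcripts from endogenous-TF-driven cis elements in transfected HepG2 cells, 24 h exposure; activity fitted in both directions against DMSO controls.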

Experiment [19] can be described thus: ATG_PBREM_CIS: Attagene CIS-FACTORIAL HepG2 Assay for human Phenobarbital-responsive Enhancer Module (PBREM) (AID 2282955). The note with it: HepG2 PBREM cis-reporter, Attagene multiplexed transcription; actives raise or lower the signal. The procedure, abridged:
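Reporter mRNA read by RT-PCR, 6-FAM primer extension, HpaI digestion and capillary electrophoresis. Transfected HepG2 cells, 24 h compound exposure. Gain or loss of signal fitted bidirectionally relative to DMSO baseline.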

Calls of active or inactive are those of the source. Rule for the calls: active = hit-call score of the fitted dose curve at least 0.9, where 1 is the maximum; inactive = score below 0.9.

Sequence of Hypoxia-inducible factor 1-alpha (Homo sapiens) (Q16665 whole entry, looked up): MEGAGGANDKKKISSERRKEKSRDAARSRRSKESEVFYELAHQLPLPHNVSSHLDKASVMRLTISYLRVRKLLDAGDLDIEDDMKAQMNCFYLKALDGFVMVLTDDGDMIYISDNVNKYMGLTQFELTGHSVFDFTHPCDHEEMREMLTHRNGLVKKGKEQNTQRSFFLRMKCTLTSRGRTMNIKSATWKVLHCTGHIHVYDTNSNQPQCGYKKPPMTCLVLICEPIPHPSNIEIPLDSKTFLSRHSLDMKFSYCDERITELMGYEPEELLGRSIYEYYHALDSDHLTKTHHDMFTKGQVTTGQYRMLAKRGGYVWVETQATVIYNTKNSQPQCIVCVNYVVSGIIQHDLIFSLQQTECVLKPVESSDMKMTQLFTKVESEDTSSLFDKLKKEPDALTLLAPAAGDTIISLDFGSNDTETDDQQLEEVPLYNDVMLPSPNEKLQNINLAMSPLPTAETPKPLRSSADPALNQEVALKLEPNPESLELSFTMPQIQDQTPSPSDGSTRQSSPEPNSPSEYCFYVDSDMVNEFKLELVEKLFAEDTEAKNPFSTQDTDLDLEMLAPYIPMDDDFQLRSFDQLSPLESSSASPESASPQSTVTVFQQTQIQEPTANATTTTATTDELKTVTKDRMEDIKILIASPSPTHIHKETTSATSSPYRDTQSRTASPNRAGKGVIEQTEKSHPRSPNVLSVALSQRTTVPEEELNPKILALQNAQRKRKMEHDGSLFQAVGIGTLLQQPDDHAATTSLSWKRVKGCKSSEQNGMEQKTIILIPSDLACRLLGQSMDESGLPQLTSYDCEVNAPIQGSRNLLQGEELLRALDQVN
Sequence of Signal transducer and activator of transcription 3 (Homo sapiens) (P40763 whole entry, looked up): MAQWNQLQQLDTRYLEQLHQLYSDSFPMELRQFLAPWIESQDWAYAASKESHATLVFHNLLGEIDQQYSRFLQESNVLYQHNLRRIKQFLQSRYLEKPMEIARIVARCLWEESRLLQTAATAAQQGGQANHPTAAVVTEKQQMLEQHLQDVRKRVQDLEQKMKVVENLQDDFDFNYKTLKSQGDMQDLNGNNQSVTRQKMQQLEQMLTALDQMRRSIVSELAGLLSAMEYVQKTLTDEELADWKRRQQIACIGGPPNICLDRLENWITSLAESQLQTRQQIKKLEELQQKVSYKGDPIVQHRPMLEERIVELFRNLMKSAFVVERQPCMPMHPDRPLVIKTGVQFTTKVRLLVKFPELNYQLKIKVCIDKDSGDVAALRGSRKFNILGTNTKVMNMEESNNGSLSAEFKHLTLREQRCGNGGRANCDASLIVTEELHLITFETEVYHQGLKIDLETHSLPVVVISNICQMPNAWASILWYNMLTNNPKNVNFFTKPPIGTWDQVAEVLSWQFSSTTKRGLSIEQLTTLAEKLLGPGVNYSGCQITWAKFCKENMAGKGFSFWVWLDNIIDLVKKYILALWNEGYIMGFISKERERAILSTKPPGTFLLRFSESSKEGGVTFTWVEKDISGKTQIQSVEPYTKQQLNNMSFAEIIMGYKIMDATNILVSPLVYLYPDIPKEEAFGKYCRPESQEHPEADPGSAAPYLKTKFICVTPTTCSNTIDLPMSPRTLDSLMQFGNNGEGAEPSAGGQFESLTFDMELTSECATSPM
Sequence of Paired box protein Pax-6 (Homo sapiens) (P26367 whole entry, looked up): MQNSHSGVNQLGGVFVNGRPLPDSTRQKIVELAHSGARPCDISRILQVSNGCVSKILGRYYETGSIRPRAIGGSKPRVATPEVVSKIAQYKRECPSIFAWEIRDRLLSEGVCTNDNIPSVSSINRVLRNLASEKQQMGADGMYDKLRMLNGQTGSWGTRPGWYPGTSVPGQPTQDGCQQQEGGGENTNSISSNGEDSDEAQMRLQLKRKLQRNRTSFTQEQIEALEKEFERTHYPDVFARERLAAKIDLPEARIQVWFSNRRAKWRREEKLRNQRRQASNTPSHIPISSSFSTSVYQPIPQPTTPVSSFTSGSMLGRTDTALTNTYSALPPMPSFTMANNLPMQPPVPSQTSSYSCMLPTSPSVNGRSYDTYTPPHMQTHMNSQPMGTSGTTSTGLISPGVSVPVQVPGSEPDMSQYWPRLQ
Sequence of Transcription factor Sp1 (Homo sapiens) (P08047 whole entry, looked up): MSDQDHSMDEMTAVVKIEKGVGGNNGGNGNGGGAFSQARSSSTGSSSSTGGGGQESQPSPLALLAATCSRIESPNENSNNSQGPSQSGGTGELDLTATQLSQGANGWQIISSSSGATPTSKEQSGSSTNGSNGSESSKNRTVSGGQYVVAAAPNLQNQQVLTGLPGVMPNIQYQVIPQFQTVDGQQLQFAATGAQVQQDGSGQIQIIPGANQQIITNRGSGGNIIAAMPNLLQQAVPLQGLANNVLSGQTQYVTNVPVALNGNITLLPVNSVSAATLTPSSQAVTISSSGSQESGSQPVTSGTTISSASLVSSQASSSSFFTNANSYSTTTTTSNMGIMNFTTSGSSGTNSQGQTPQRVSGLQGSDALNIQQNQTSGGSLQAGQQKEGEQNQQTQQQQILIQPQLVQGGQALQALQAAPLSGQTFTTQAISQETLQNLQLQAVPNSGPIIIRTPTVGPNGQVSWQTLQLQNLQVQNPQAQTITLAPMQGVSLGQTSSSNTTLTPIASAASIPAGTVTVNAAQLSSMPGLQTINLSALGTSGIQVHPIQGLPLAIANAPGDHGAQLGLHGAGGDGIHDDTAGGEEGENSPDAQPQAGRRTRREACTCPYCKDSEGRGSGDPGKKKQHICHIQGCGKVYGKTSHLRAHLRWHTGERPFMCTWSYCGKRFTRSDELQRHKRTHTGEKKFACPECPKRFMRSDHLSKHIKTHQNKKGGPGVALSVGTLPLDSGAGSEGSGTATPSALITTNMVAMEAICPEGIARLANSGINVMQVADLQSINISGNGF

The term AC50 denotes the midpoint of the concentration-response curve, whichever way the signal moves. `CC(C)c1cccc(O)c1`: the outcome in experiment [1], in experiment [2], in experiment [3], in experiment [4], in [5] and in experiment [6] was inactive. Besides, the compound was classed as inactive in experiment [7], in experiment [9], in experiment [10], in experiment [11], in [12] and in [13]. Also, the compound was classed as inactive in experiment [14], in experiment [15] and in experiment [16]. In addition, the concentration at half-maximal activity (AC50) in experiment [8] is 28.4 µM (active).
Turning to `CC(C)(C)c1cc(CCC(=O)NN)cc(C(C)(C)C)c1O`, the call in experiment [17], in experiment [2], in [3], in experiment [18], in [4] and in experiment [5] was inactive. The outcome in experiment [19], in experiment [7], in experiment [9], in experiment [10], in experiment [11] and in experiment [12] was inactive. Moreover, the result in experiment [13], in [14], in [15] and in experiment [16] was inactive. Besides, the results for the AC50 in experiment [6] and in experiment [8] were 186 µM (active) and 10.2 µM (active), respectively.
On to `CC(=O)c1c(C)cc(C(C)(C)C)cc1C`, for which the compound was classed as inactive in experiment [17], in experiment [2], in experiment [3], in experiment [18], in experiment [4] and in experiment [5]. Also, the result in [6], in experiment [19], in experiment [7], in experiment [9], in experiment [10] and in [11] was inactive. The call in experiment [12], in experiment [13], in [14], in [15] and in experiment [16] was inactive. Further, in experiment [8], the AC50 is 27.1 µM (active).
On to `Cc1ccc(O)c(C(C)(C)C)c1`, for which the AC50 was 100 µM (active) in experiment [1]; 156 µM (active) in experiment [4]; 138 µM (active) in [7]; 25.1 µM (active) in [8]; 162 µM (active) in [10]; 80.7 µM (active) in experiment [12]. Besides, in experiment [13], the half-maximal activity concentration (AC50) is 100 µM (active). The compound was classed as inactive in experiment [2], in experiment [3], in experiment [18], in [5], in experiment [19] and in experiment [9]. In addition, the call in experiment [11], in [14] and in experiment [15] was inactive.
For `CC(=O)O[C@H](CC(=O)[O-])C[N+](C)(C)C`, the compound was called inactive in experiment [1], in [2], in [3], in experiment [18], in [4] and in [5]. Moreover, the call in [6], in experiment [7], in experiment [8], in experiment [9], in experiment [10] and in [11] was inactive. The result in experiment [12], in experiment [13], in experiment [14], in experiment [15] and in experiment [16] was inactive.
In the case of `C=C(C)C(=O)O`, the compound was classed as inactive in experiment [1], in [2], in [3], in [4], in [5] and in experiment [6]. The compound was called inactive in experiment [8], in [9], in [10], in [11], in experiment [12] and in [13]. Also, the compound was classed as inactive in experiment [14], in experiment [15] and in experiment [16].
On to `CC(C)=CCO`, for which the outcome in experiment [17], in experiment [2], in experiment [3], in [18], in [4] and in [5] was inactive. Besides, the result in [6], in [7], in experiment [9], in experiment [10], in experiment [11] and in experiment [12] was inactive. Besides, the compound was classed as inactive in [13], in experiment [14], in [15] and in experiment [16]. The concentration at half-maximal activity (AC50) in experiment [8] was 47.2 µM (active).
